Test results reported in PubChem BioAssay (Tox21).
“And” between values parts separate entries of the source, which are not always exact repeats. Equal values may be shown once. Records with an inconclusive call do not appear. Some compounds were tested as several samples or in several runs, with calls that do not always agree. The source made the active and inactive calls. Unless noted, calls come from the whole dose curve; as a rule, active = well fitted curve in the direction sought with a large enough effect in the repeat runs; inconclusive = weak or mixed curves; inactive = no such curve, though single readings can be large; an effect the other way counts as inactive or inconclusive.

How the values were obtained:
[1] = qHTS assay to identify small molecule agonists of the estrogen receptor alpha (ER-alpha) signaling pathway in the presence of an antagonist - cell viability counter screen (AID 1259386);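 note: cells exposed to compounds for 22 h at 37 °C before the viability read; nearly all actives have a fitted effect of over 30% in size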; note: potency is the fitted concentration of half-maximal effect
Method in brief: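 Read-out: CellTiter-Fluor fluorescence after 1hr reagent incubation, measured in the same wells as the luciferase readout. VM7Luc4E2 cells were exposed to 15 compound concentrations with 10.0nM ICI-182,780 for 22hr at 37C.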

[2] = qHTS assay to identify small molecule antagonists of the progesterone receptor (PR) signaling pathway - cell viability counter screen (AID 1346798); note: nearly all actives have a fitted effect of over 50% in size; note: potency is the fitted concentration of half-maximal effect
Method in brief: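 ATP content as viability readout: CellTiter-Glo luminescence, 30 min room temperature, in PR-UAS-bla HEK293T cells after 16 hr compound/R5020 treatment at 37C and 5% CO2.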

[3] = qHTS assay to identify small molecule agonists of the progesterone receptor (PR) signaling pathway - cell viability counter screen (AID 1346799; calls by dose curve; note: nearly all actives have a fitted effect of over 45% in size; note: potency is the fitted concentration of half-maximal effect)
Method in brief: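 Cytotoxicity in PR-bla HEK293T cells: 16 h compound, 37C; CellTiter-Glo added post-FRET read; luminescence after 30 min RT.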

[4] = qHTS assay to identify small molecule agonists of the TGF-beta/Smad signaling pathway - cell viability counter screen (AID 1346829); note: nearly all actives have a fitted effect of over 45% in size; note: potency is the fitted concentration of half-maximal effect
Method in brief: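 Tox21 qHTS format: SBE-bla HEK 293T cells treated with DMSO-dissolved compounds for 5 hr; CellTiter-Glo luminescence after 30 min at room temperature.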

[5] = qHTS assay to identify small molecule agonists of the TGF-beta/Smad signaling pathway (AID 1346859; active = well fitted activation curve with a large enough effect in the signal ratio in the repeat runs, not every such curve was filed as active; the % refers to the signal ratio; note: series mostly up to about 77 µM; % is set by controls: 0 for no effect and ±100 for the full control effect)
Method in brief: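 Stable Smad binding element-beta-lactamase HEK 293T cells; 5 hr compound exposure at 37 C under 5% CO2; 2 hr room-temperature substrate step; fluorescence excited at 405 nm, collected at 460 nm and 530 nm.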

[6] = Human pregnane X receptor (PXR) small molecule agonists, qHTS cell viability counter screen (AID 1346977); note: nearly all actives have a fitted effect of over 50% in size; note: potency is the fitted concentration of half-maximal effect
Method in brief: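 Readout is CellTiter-Fluor fluorescence from PXR-Luc HepG2 cells. Plated cells rested 5hr, then were treated with compounds for 24hr at 37C and 5% CO2, with reagent present during the last hour.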

[7] = Caspase-3/7 induction in HepG2 cells by small molecules, qHTS assay (AID 1346978); note: nearly all actives have a fitted effect of over 15% in size; note: potency is the fitted concentration of half-maximal effect
Method in brief: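 Caspase-3/7 induction was measured by Caspase-Glo 3/7 luminescence (30 min, room temperature) after a 17 hr compound exposure of wild-type HepG2 cells seeded at 2,000 per well and pre-incubated 5 hr.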

[8] = Caspase-3/7 induction in CHO-K1 cells by small molecules, qHTS cell viability counter screen (AID 1346979); note: nearly all actives have a fitted effect of over 35% in size; note: potency is the fitted concentration of half-maximal effect
Method in brief: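 To flag cytotoxic compounds, treated CHO-K1 wild-type cells were given CellTiter-Fluor at 16hr and read fluorescently after 1hr at 37C; the caspase-3/7 luminescence was measured in these same wells.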

[9] = molecular target: Progesterone receptor (Homo sapiens) (UniProt P06401); assay: qHTS assay to identify small molecule agonists of the progesterone receptor (PR) signaling pathway (AID 1346784; calls by dose curve; note: % is set by controls: 0 for no effect and ±100 for the full control effect; nearly all actives have a fitted effect of over 30% in size)
Chain of Progesterone receptor (Homo sapiens) (P06401 whole entry, looked up): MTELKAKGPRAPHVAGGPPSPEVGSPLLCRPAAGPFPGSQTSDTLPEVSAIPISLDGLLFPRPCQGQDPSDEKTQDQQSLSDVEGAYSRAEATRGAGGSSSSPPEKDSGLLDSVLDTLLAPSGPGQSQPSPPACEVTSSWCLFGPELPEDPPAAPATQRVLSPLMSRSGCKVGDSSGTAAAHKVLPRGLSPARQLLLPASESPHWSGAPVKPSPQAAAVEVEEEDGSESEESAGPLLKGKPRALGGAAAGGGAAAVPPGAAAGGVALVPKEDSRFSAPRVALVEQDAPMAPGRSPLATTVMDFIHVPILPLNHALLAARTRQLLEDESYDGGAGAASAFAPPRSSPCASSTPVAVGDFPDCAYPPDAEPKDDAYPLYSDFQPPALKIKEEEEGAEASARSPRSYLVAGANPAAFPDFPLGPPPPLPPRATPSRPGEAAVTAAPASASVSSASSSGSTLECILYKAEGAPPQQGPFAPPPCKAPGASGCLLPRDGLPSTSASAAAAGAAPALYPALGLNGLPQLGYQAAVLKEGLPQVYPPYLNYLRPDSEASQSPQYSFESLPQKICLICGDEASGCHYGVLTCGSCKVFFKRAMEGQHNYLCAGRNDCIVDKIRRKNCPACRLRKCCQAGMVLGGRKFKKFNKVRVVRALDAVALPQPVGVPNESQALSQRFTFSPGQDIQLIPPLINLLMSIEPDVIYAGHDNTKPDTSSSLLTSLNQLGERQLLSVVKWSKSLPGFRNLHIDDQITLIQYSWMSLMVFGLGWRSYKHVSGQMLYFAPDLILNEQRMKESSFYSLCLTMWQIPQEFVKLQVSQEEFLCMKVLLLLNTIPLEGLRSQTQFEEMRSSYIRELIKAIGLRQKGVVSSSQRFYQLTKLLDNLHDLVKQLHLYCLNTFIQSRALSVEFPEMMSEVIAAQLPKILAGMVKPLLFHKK
Method in brief: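 Using charcoal-stripped serum (2%) to limit endogenous steroids, PR-UAS-bla HEK 293T cells received compounds for 16 hr at 37C after 6 hr plating; beta-lactamase FRET fluorescence was recorded following 2 hr substrate loading at room temperature.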

[10] = qHTS assay to identify small molecule antagonists of the TGF-beta/Smad signaling pathway - cell viability counter screen (AID 1346824); note: nearly all actives have a fitted effect of over 50% in size; note: potency is the fitted concentration of half-maximal effect
Method in brief: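 Cytotoxicity counter-screen run in the same wells as the beta-lactamase Smad reporter read: CellTiter-Glo luminescence after 30 min at room temperature. HEK 293T SBE-bla cells had 5 hr compound exposure at 37 C with TGF-beta1 (0.25 ng/mL stock).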

[11] = molecular target: Thyrotropin-releasing hormone receptor (Homo sapiens) (UniProt P34981); assay: qHTS assay to identify small molecule agonists of the thyrotropin-releasing hormone receptor (TRHR) signaling pathway (AID 1346891; calls by dose curve;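 note: HEK293 cells expressing TRHR with calcium dye readout; series mostly up to about 58 µM; % is set by controls: 0 for no effect and ±100 for the full control effect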)
Chain of Thyrotropin-releasing hormone receptor (Homo sapiens) (P34981 whole entry, looked up): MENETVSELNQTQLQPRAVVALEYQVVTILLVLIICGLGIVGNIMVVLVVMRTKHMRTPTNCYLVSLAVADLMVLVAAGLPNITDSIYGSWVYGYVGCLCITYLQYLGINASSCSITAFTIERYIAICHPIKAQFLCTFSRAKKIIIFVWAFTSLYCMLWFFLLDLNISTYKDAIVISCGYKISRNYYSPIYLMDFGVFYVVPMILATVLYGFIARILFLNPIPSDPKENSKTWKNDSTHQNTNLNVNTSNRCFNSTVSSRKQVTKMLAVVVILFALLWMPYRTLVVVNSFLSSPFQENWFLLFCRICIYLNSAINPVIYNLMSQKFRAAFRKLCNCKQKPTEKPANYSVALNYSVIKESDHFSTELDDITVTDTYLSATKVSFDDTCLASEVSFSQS
Method in brief: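 In 1536-format, 1500 TRHR-Hek293 cells per well grew 18 h, took up calcium dye for 2 h at 37 °C, received compound, and were read kinetically; 15-point titrations, triplicates.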

[12] = molecular target: Nuclear receptor subfamily 1 group I member 2 (Homo sapiens) (UniProt O75469); assay: Human pregnane X receptor (PXR) small molecule agonists, qHTS assay (AID 1346982); note: nearly all actives have a fitted effect of over 35% in size; note: potency is the fitted concentration of half-maximal effect; for activation: % is set by controls: 0 for no effect and ±100 for the full control effect
Chain of Nuclear receptor subfamily 1 group I member 2 (Homo sapiens) (O75469 whole entry, looked up): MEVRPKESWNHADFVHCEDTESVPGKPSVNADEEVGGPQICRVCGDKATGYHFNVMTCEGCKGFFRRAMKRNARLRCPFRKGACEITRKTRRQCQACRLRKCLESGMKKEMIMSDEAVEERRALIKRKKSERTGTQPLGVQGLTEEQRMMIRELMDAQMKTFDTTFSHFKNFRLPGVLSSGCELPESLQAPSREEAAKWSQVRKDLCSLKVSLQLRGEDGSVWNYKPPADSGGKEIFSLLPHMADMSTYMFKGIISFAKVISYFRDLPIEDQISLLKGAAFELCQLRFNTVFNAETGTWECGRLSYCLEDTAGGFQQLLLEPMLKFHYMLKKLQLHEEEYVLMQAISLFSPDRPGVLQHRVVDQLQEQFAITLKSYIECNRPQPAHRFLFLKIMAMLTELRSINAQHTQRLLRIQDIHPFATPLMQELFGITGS
Method in brief: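 HepG2 PXR-Luc reporter line, 5% charcoal-stripped FBS; 5 hr pre-incubation, compound (DMSO) 24 hr at 37 C/5% CO2; ONE-Glo 30 min RT; luminescence read-out.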

[13] = molecular target: Acetylcholinesterase (Homo sapiens) (UniProt P22303); assay: Acetylcholinesterase (AChE) small molecule antagonists: colormetric cell-based qHTS assay (AID 1347395; calls by dose curve; note: nearly all actives have a fitted effect of over 30% in size; note: potency is the fitted concentration of half-maximal effect)
Chain of Acetylcholinesterase (Homo sapiens) (P22303 whole entry, looked up): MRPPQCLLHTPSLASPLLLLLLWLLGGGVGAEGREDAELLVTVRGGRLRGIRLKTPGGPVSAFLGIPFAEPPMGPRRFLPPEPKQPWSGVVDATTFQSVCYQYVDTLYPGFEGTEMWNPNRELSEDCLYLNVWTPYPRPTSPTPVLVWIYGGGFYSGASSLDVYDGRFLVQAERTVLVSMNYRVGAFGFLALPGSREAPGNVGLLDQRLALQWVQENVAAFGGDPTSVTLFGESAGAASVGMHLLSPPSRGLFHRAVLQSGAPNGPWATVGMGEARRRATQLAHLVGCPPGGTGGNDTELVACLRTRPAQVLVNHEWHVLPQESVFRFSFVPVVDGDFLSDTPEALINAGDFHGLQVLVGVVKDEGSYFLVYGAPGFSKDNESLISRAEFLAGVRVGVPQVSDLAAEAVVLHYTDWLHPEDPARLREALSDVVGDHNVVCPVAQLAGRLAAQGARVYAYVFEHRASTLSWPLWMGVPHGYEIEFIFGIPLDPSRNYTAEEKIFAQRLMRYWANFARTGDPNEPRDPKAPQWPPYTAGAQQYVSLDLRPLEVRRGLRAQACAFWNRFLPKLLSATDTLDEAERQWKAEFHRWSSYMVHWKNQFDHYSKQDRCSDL
Method in brief: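 Neuroblastoma line SH-SY5Y supplied the enzyme; cells were preincubated with compound for 30 min at 37 C and 5% CO2. Acetylthiocholine with DTNB was then added for 90 min at 37 C, and thiocholine was measured by colour.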

[14] = molecular target: Progesterone receptor (Homo sapiens) (UniProt P06401); assay: qHTS assay to identify small molecule antagonists of the progesterone receptor (PR) signaling pathway (AID 1346795; active = well fitted inhibition curve with a large enough effect in the signal ratio in the repeat runs, not every such curve was filed as active; the % refers to the signal ratio; note: potency is the fitted concentration of half-maximal effect)
Method in brief: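 Inhibition of R5020-induced (1 nM final) beta-lactamase reporter signal in PR-UAS-bla HEK293T cells was scored by FRET fluorescence after overnight (16 hr) compound treatment.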

[15] = Caspase-3/7 induction in HepG2 cells by small molecules, qHTS cell viability counter screen (AID 1346981); note: nearly all actives have a fitted effect of over 30% in size; note: potency is the fitted concentration of half-maximal effect
Method in brief: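 Fluorescence read-out of live-cell protease activity (CellTiter-Fluor) after 1 hr with reagent. This was measured in the same wells as the caspase-3/7 luminescence, on HepG2 cells exposed to DMSO-dissolved compounds for 16 hr at 37 C.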

[16] = molecular target: Thyrotropin-releasing hormone receptor (Homo sapiens) (UniProt P34981); assay: qHTS assay to identify small molecule antagonists of the thyrotropin-releasing hormone receptor (TRHR) signaling pathway (AID 1346877; active = well fitted inhibition curve with a large enough effect in the repeat runs, not every such curve was filed as active; note: series mostly up to about 51 µM; % is set by controls: 0 for no effect and ±100 for the full control effect)
Method in brief: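 HEK293/TRHR cells, 18 h, 37 °C; Ca2+ dye 2 h; cpd 5 min RT; TRH 1 nM final; fluorescence read 3 min, 1 s intervals; 15 concs, triplicate.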

[17] = Caspase-3/7 induction in CHO-K1 cells by small molecules, qHTS assay (AID 1346980); note: % is set by controls: 0 for no effect and ±100 for the full control effect; nearly all actives have a fitted effect of over 15% in size
Method in brief: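 Luminescent Caspase-Glo 3/7 read (30min, room temperature) quantified apoptosis induction. Cells were wild-type CHO-K1, treated with compound for 17hr at 37 C and 5% CO2.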

[18] = molecular target: Nuclear receptor subfamily 1 group I member 2 (Rattus norvegicus) (UniProt Q9R1A7); assay: Rat pregnane X receptor (rPXR) activation by small molecules, qHTS assay (AID 1346983); conditions: rPXR luciferase reporter cells, One-Glo luminescence, 24 h; stronger effect = higher value; note: % is set by controls: 0 for no effect and ±100 for the full control effect; nearly all actives have a fitted effect of over 20% in size
Chain of Nuclear receptor subfamily 1 group I member 2 (Rattus norvegicus) (Q9R1A7 whole entry, looked up): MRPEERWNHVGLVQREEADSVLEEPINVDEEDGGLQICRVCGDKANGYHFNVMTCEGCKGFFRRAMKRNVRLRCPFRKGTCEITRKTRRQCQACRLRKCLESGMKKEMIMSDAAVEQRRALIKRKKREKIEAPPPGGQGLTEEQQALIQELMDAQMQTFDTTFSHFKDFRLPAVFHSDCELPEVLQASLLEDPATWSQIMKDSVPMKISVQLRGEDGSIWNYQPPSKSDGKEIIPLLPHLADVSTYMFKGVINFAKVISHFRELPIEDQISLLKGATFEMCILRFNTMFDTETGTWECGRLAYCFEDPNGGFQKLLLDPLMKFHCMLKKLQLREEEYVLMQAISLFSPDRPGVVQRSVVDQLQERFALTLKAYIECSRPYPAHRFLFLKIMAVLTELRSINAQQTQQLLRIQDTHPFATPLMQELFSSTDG
Method in brief: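 Luminescent readout (One-Glo luciferase, 30 min room temperature) followed 24 hr compound treatment at 37 C of rPXR cells plated 2,000 per well and preincubated 5hr; qHTS format with compounds delivered in DMSO.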

[19] = molecular target: Nuclear receptor subfamily 1 group I member 2 (Homo sapiens) (UniProt O75469); assay: CYP3A4 induction through human pregnane X receptor (PXR) by small molecules, qHTS assay (AID 1346984); note: % is set by controls: 0 for no effect and ±100 for the full control effect; nearly all actives have a fitted effect of over 40% in size
Method in brief: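 HepG2-derived DPX-2 line carrying PXR plus a CYP3A4-promoter luciferase reporter; cells plated 5 hr, compound-exposed 24 hr at 37C. CYP3A4 activity probed with 3uM (final) Luciferin-IPA for 3hr, then luciferase read after One-Glo.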

[20] = molecular target: Nuclear receptor subfamily 1 group I member 2 (Homo sapiens) (UniProt O75469); assay: Human pregnane X receptor (PXR) activation by small molecules, qHTS assay (AID 1346985); note: % is set by controls: 0 for no effect and ±100 for the full control effect; nearly all actives have a fitted effect of over 40% in size
Method in brief: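 DPX-2 cells (HepG2 co-transfected with a PXR response element and a CYP3A4-promoter luciferase construct) were seeded at 2,000 per well, rested 5 hr at 37C, then exposed to DMSO-dissolved compounds for 24 hr. Activation was read as luciferase luminescence.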

CCOC(=S)S
inactive: Potency [1] | Potency [4] | outcome [5] | Potency [6] | Potency [7]
active: Potency [2] 4.86 µM | Potency [3] 4.86 µM | Potency [8] 61.1 µM and 23.1 µM

C#CCOS(=O)OC1CCCCC1Oc1ccc(C(C)(C)C)cc1 (stereo not drawn)
active: Potency [1] 30.7 µM and 48.6 µM | Potency [6] 7.08 µM and 7.7 µM | Potency [8] 1.94 µM and 1.93 µM | Potency [12] 8.64 µM and 6.86 µM
inactive: Potency [9] | Potency [2] | Potency [10] | Potency [4] | outcome [5] | Potency [11] | Potency [7] | Potency [13]

Cc1ccc(OP(=O)(Oc2ccc(C)cc2)Oc2ccc(C)cc2)cc1
27.3 µM (active) and inactive: Potency [8]
967 nM (active) and inactive: Potency [7]
active: Potency [14] 15.4 µM | Potency [12] 5.44 µM and 13.7 µM
inactive: Potency [1] | Potency [9] | Potency [3] | Potency [4] | outcome [5] | Potency [11] | Potency [6] | Potency [15] | Potency [13]

CCCCCc1cc(O)cc(O)c1
inactive: Potency [1] | Potency [9] | Potency [10] | Potency [4] | outcome [5] | Potency [16] | Potency [11] | Potency [6] | Potency [7] | Potency [17] | Potency [13]
active: Potency [14] 68.9 µM and 21.7 µM | Potency [12] 61.4 µM and 30.6 µM

O=P(Oc1ccccc1)(Oc1ccccc1)Oc1ccccc1
inactive: Potency [1] | Potency [9] | Potency [2] | Potency [3] | Potency [10] | Potency [4] | outcome [5] | Potency [16] | Potency [11] | Potency [6] | Potency [7] | Potency [17]
active: Potency [8] 68.2 µM | Potency [12] 30.5 µM and 27.3 µM | Potency [13] 19.9 µM and 20 µM

Nc1ccc(Cl)c(Cl)c1
inactive: Potency [1] | Potency [9] | Potency [2] | Potency [3] | Potency [10] | Potency [4] | outcome [5] | Potency [16] | Potency [11] | Potency [6] | Potency [7] | Potency [8] | Potency [17] | Potency [15] | Potency [12] | Potency [13]

CC(C)(OOC(C)(C)c1ccccc1)c1ccccc1
inactive: Potency [1] | Potency [9] | Potency [2] | Potency [3] | Potency [4] | outcome [5] | Potency [16] | Potency [11] | Potency [6] | Potency [7] | Potency [8] | Potency [15] | Potency [12] | Potency [13]

C=C(C)[C@H]1Cc2c(ccc3c2O[C@@H]2COc4cc(OC)c(OC)cc4[C@@H]2C3=O)O1
inactive: Potency [9] | Potency [4] | outcome [5] | Potency [16] | Potency [11] | Potency [7] | Potency [17] | Potency [12] | Potency [13]
active: Potency [1] 2.77 µM and 96.9 nM and 188 nM | Potency [14] 19.6 µM and 9.69 µM and 11.9 µM | Potency [6] 112 nM and 2.17 µM and 298 nM | Potency [8] 175 nM and 770 nM and 7.5 µM | Potency [15] 39.1 µM and 30.6 µM and 5.31 µM

c1cc(OCC2CO2)ccc1Cc1ccc(OCC2CO2)cc1 (stereo not drawn)
inactive: Potency [1] | Potency [9] | Potency [4] | outcome [5] | Potency [16] | Potency [11] | Potency [7] | Potency [15] | Potency [13]
active: Potency [12] 68.9 µM and 61.1 µM

c1ccc(-c2cccc(-c3ccccc3)c2)cc1
active: Potency [12] 61.8 µM and 27.3 µM
inactive: Potency [1] | Potency [9] | Potency [2] | Potency [3] | Potency [10] | Potency [4] | outcome [5] | Potency [11] | Potency [6] | Potency [7] | Potency [8] | Potency [17] | Potency [13]

CCC(=O)O[C@H]1CC[C@H]2[C@@H]3CCC4=CC(=O)CC[C@]4(C)[C@H]3CC[C@]12C
active: Potency [14] 0.486 µM
inactive: Potency [1] | Potency [2] | Potency [10] | Potency [4] | outcome [5] | Potency [6] | Potency [7] | Potency [8] | Potency [15] | Potency [12] | max activation [18] -2.06% | outcome [19] | outcome [20] | Potency [13]

O=C(Nc1ccc(Br)cc1)c1cc(Br)cc(Br)c1O
inactive: Potency [3] | Potency [11] | Potency [7] | Potency [17] | max activation [18] -12.3% | outcome [20] | Potency [13]
active: Potency [1] 21.6 µM and 9.69 µM | Potency [2] 12.1 µM and 21.7 µM | Potency [10] 30.8 µM and 21.9 µM and 19 µM | Potency [4] 24.5 µM and 43.6 µM and 23.9 µM | Potency [6] 6.31 µM and 8.63 µM and 10.6 µM | Potency [8] 17.2 µM and 15.4 µM | Potency [12] 13.6 µM and 13.7 µM and 21.1 µM
